According to the supplement of paper PMC3484114:
± gives the standard deviation.

system: OVCAR-3-derived ovarian cancer stem-like cells (spheroids); assay: cell growth relative to untreated control; higher = more growth (less inhibition); conditions: 2.29 µM; 96 h
Method in brief: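 Percent growth was calculated against untreated wells once blanks were subtracted and Grubbs outliers removed. The cells were OVCAR-3 spheroid-derived stem-like cells, trypsinized and plated at 50,000 cells/mL in stem cell medium on ultra-low attachment 96-well plates for a 24 h preincubation. They were then exposed to compounds at 2.29 uM for 96 h at 37°C, 5% CO2, in 4 replicate wells, and viability was measured by TOX8 resazurin fluorescence (ex 560/em 590 nm) after 4 h.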

| SMILES | cell growth |
| --- | --- |
| Cc1nc2c(nc1C)C(=O)c1ccccc1C2=O | 54.6 ± 6.1% |
| O=C([O-])c1cc(I)cc(I)c1O.O=C([O-])c1cc(I)cc(I)c1O.[Mn+2] | 77.4 ± 10% |
| CC1(c2cccc3ccccc23)OC(=O)c2ccccc21 (configuration not stated) | 116 ± 29% |
| O=C(CC1(O)C(=O)Nc2c(Cl)ccc(Cl)c21)c1ccc(Cl)cc1Cl (configuration not stated) | 123 ± 11% |
| O=[n+]1c2c(n([O-])c3ccccc31)-c1cccc3cccc-2c13 | 92 ± 21% |
| O=[N+]([O-])c1cccc2nc3ccccc3c(NCCCNc3c4ccccc4nc4cccc([N+](=O)[O-])c34)c12 | 10.8 ± 2.9% |
| S=C(Nc1ccccc1)N(/N=C/C=C/c1ccccc1)c1nnc(-c2ccccc2)c(-c2ccccc2)n1 | 132 ± 57% |
| CN1C(Cl)=NS(=O)(=O)c2ccccc21 | 99.9 ± 12% |
| Cc1ccc(NC(=O)c2cccc([N+](=O)[O-])c2O)c(C)c1 | 110 ± 19% |
| CC(C)c1ccc(O)c(=O)cc1 | 66.5 ± 20% |
| CC[C@]1(O)C[C@@H]2CN(CCc3c([nH]c4ccccc34)[C@@](C(=O)OC)(c3cc4c(cc3OC)N(C)[C@H]3[C@@](O)(C(=O)OC)[C@H](OC(C)=O)[C@]5(CC)C=CCN6CC[C@]43[C@@H]65)C2)C1 | 49.1 ± 11% |
| O=C1c2ccccc2C(=O)c2c(O)c(NCCNCCO)cc(O)c21 | 82.8 ± 24% |
| C=C1C(=O)OC2/C=C(/CO)[C@@H](OC(C)=O)C[C@H](O)/C(C)=C\[C@@H](OC(=O)[C@@H](C)CC)[C@@H]12 (some centres not stated) | 100 ± 50% |
| Cc1ccc(S(=O)(=O)ON=C2CC(c3ccccc3)N(C)C(c3ccccc3)C2)cc1 (configuration not stated) | 96.7 ± 22% |
| COc1cc2c3c(c1OC)-c1cc4c(cc1CC3(C#N)N(C(=O)c1ccccc1)CC2)OCO4 (configuration not stated) | 93.1 ± 24% |
| CN/N=C(\C)C(CN1CCCCC1)C(C1=C(O)c2ccccc2OC1)c1ccccc1 (configuration not stated) | 94.9 ± 41% |
| CC1(C)N=C(N)N=C(N)N1c1ccc(OCCCOc2ccccc2)c(Cl)c1 | 43.6 ± 13% |
| CCN(CC)Cc1cc(N=Nc2c(O)ccc3c(N=Nc4ccc(O)c(CN(CC)CC)c4)c(O)ccc23)ccc1O | 70.5 ± 21% |
| BrCCC[P+](c1ccccc1)(c1ccccc1)c1ccccc1 | 42.9 ± 7.3% |
| COC1CN(C)C(=Nc2cccc3ccccc23)S1 (configuration not stated) | 130 ± 21% |
| O=S(=O)(O)SC/C=C/CSS(=O)(=O)O | 143 ± 16% |
| COc1cc(O)c2c(c1)C(=O)c1cc3c(c(O)c1C2=O)C(OC1OC(C)C(O)C(O)C1OC)C(OC)C(C)(O)C3=O (configuration not stated) | 17.1 ± 7.5% |
